Measurements reported in PubChem BioAssay (NCATS).
Where “and” joins values, the source holds several entries; their conditions need not be identical. Equal values may be shown once. Results filed as inconclusive are left out. Calls of active or inactive are those of the source. Unless noted, calls follow the shape of the dose curve; as a rule, active = well fitted curve in the direction sought with a large enough effect; inconclusive = small, poorly fitted or top-dose-only effect, or another doubt; inactive = no such curve, though single readings can be large; an effect the other way counts as inactive or inconclusive.

What was measured:
[1] = Cell Viability - Mesenchymal (AID 546); settings: mesenchymal cells viability, qHTS; activity change, negative = cytotoxicity: at 91.7 µM (top of the series);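 also: cells exposed to compound for 40 hours before reading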
In short: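 Human kidney mesenchymal cells from normal renal glomeruli, 1000 cells/well, rested 5 hr at 37 °C, then treated 40 hr at 37 °C in complete medium. Cellular ATP read by CellTiter-Glo luminescence; AC50 from Hill-equation fits.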

[2] = Cellular Toxicity (caspase-3) HepG2 (AID 654);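 also: cells exposed to compound for 16 hours before reading; 0% = DMSO alone and 100% = caspase signal from 100 µM tamoxifen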
In short: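 qHTS, HepG2, 1500 cells/well, complete medium; cpd 16 h 37 °C; Caspase-Glo 3/7, 20 min RT; lum. Norm: DMSO vs 100 uM tamoxifen; AC50 Hill fit.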

[3] = Cellular Toxicity (caspase-3) Jurkat (AID 655); settings: Jurkat caspase-3 activation, luminescence, DMSO = 0%, tamoxifen = 100%; at 92.2 µM (top of the series);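 also: cells exposed to compound for 16 h at 37 °C before reading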
In short: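 Jurkat cells (5000/well) in complete medium were treated with compounds for 16 hr at 37 °C, then Caspase-Glo 3/7 luminescence was read after 20 min at room temperature. Data normalized to DMSO (basal) and 100 uM tamoxifen (100%); AC50 from Hill fit.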

[4] = Cellular Toxicity (caspase-3) HUV-EC-C (AID 656)
In short: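 HUV-EC-C endothelial cells, 1000/well, were pre-incubated 5 hr at 37°C, then exposed to compounds for 16 hr at 37°C. Caspase-Glo 3/7 luminescence was read after 20 min at room temperature. AC50 came from Hill fits, normalized to DMSO and 100 uM tamoxifen.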

[5] = Cellular Toxicity (caspase-3) SHSY5Y (AID 657)
In short: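 SH-SY5Y human neuroblastoma cells (1500/well) were treated with compounds for 16 h at 37 °C, then Caspase-Glo 3/7 luminescence was read after 1 h at room temperature. Data normalized to DMSO and 10 uM staurosporine; AC50 from Hill fits.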

[6] = Cellular Toxicity (caspase-3) BJ (AID 658);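 also: 0% = DMSO basal and 100% = 10 µM staurosporine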
In short: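 BJ human foreskin fibroblasts, 1000 cells/well, treated 16 hours at 37 °C in complete medium; caspase 3/7 activity by Caspase-Glo luminescence after 1 hr at room temperature. Normalized to DMSO and 10 uM staurosporine; AC50 from Hill fits.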

[7] = Cellular Toxicity (caspase-3) MRC-5 (AID 659);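 also: 0% = DMSO basal and 100% = 10 µM staurosporine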
In short: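 MRC-5 human normal lung fibroblasts, 1500 cells/well, treated 16 h at 37 °C in complete medium. Caspase 3/7 measured by Caspase-Glo luminescence after 1 h at room temperature. Normalized to DMSO and 10 uM staurosporine; AC50 from Hill fit.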

[8] = Cellular Toxicity (caspase-3) Mesangial (AID 660);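 also: combined caspase 3 and 7 activity read by Caspase-Glo luminescence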
In short: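 Concentration-response qHTS: compound-induced rise in caspase 3/7 luminescence in human mesangial cells after 16 h, normalized to DMSO and 100 uM tamoxifen controls.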

[9] = Cellular Toxicity (caspase-3) SK-N-SH (AID 661);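 also: 0% = DMSO basal and 100% = 10 µM staurosporine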
In short: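 Caspase 3/7 activation is measured as a luminescence increase from aminoluciferin released by substrate cleavage in SK-N-SH cells after 16 hr compound treatment; values are AC50 from concentration-response curves.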

[10] = Cellular Toxicity (caspase-3) H-4-II-E (AID 663); settings: Potency: caspase-3 activation;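 also: cells exposed to compound for 16 hr before readout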
In short: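 Rat hepatoma H-4-II-E cells (1500/well) plated 5 hr, then exposed to compound titrations for 16 hr at 37 °C. Caspase-Glo 3/7 luminescence read after 20 min at RT; data normalized to DMSO and 100 uM tamoxifen, AC50 from Hill fits.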

[11] = Cellular Toxicity (caspase-3) Hek293 (AID 664);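 also: cells exposed to compound for 16 h at 37 °C before readout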
In short: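 Activation of caspase-3/7 is measured as increased luminescence from cleaved peptide-aminoluciferin substrate in HEK293 cells treated 16 hours at 37 °C. AC50 values come from Hill-equation fits of concentration-response data.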

[12] = Cellular Toxicity (caspase-3) N2a (AID 665);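 also: compound exposure lasted 16 h at 37 °C before readout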
In short: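 Plated mouse neuroblastoma N2a cells received titrated compounds for 16 h in complete medium. Caspase activity was then detected with a peptide-aminoluciferin luminescent reagent.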

[13] = Cellular Toxicity (caspase-3) Renal Proximal Tubule (AID 667);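 also: cells exposed to compound for 16 hours at 37 °C before detection; 0% = DMSO basal and 100% = 10 µM staurosporine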
In short: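 Primary rat proximal tubule cells, 1000/well, 5 h plating at 37 °C, then compound 16 h at 37 °C. Caspase-Glo 3/7 reagent, 1 h RT, luminescence. Normalized to DMSO (basal) and 10 uM staurosporine (100%); Hill-fit AC50.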

[14] = target: Glucocorticoid receptor (Homo sapiens) (UniProt P04150); test: qHTS assay for small molecule agonists of glucocorticoid receptor signaling (AID 588532; active = well fitted curve in the direction sought with a large enough effect in the signal ratio, with a control signal flat; the % refers to the signal ratio;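 also: 100% = dexamethasone at 0.1 µM and 0% = DMSO only wells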); settings: HeLa MMTV-bla, beta-lactamase ratio, agonist, 18 h; active compounds read high; percent of dexamethasone control, DMSO zero
Sequence of Glucocorticoid receptor (Homo sapiens) (P04150 whole entry, looked up): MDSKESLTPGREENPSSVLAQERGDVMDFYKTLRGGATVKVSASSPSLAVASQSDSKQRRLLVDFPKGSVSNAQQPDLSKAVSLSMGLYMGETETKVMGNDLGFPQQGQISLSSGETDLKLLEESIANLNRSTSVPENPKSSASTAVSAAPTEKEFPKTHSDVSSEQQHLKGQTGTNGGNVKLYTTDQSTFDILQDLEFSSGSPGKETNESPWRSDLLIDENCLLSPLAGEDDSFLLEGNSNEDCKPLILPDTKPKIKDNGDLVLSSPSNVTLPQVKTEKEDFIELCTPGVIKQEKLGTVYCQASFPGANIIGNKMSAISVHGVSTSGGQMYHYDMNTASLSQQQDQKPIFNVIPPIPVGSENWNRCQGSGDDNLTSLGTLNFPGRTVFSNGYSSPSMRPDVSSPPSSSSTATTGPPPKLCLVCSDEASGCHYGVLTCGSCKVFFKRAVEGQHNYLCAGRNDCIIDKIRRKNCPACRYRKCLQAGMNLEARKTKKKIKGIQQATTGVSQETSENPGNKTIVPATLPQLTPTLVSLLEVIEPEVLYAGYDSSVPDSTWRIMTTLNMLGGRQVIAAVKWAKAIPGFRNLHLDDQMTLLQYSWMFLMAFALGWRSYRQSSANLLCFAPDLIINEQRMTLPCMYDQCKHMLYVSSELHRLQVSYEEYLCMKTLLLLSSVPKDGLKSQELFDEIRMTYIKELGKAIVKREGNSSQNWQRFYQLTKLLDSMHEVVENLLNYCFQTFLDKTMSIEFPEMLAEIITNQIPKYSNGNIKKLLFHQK
In short: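 Cells were plated and rested 3-5 h at 37 C, compounds were added in titration and incubated 18 h, then CCF4 substrate was loaded for 2 h at RT before reading blue/green fluorescence. EC50 came from Hill-equation fitting.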

[15] = target: Glucocorticoid receptor (Homo sapiens) (UniProt P04150); test: qHTS assay for small molecule antagonists of glucocorticoid receptor signaling (AID 588533; active = well fitted inhibition curve with a large enough effect in the signal ratio, with a control signal flat, not every such curve was filed as active; the % refers to the signal ratio;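 also: cells stimulated with 2 nM dexamethasone as agonist; % is scaled to controls: 0 for no effect and ±100 for the full control effect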)
In short: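 Antagonist-mode qHTS: compound titrations added to GRE-bla HeLa cells, then dexamethasone 2 nM final; 18 h, 37 C. CCF4 FRET fluorescence normalized to dexamethasone and DMSO; IC50 from Hill fit.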

[16] = target: Voltage-gated inwardly rectifying potassium channel KCNH2 (Homo sapiens) (UniProt Q12809); test: qHTS Assay for Small Molecule Inhibitors of the Human hERG Channel Activity (AID 588834);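 also: top concentration of the series differs between compounds; % is scaled to controls: 0 for no effect and ±100 for the full control effect; lower thallium flux fluorescence means stronger hERG block; nearly all actives have a fitted effect of over 50% in size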
Sequence of Voltage-gated inwardly rectifying potassium channel KCNH2 (Homo sapiens) (Q12809 whole entry, looked up): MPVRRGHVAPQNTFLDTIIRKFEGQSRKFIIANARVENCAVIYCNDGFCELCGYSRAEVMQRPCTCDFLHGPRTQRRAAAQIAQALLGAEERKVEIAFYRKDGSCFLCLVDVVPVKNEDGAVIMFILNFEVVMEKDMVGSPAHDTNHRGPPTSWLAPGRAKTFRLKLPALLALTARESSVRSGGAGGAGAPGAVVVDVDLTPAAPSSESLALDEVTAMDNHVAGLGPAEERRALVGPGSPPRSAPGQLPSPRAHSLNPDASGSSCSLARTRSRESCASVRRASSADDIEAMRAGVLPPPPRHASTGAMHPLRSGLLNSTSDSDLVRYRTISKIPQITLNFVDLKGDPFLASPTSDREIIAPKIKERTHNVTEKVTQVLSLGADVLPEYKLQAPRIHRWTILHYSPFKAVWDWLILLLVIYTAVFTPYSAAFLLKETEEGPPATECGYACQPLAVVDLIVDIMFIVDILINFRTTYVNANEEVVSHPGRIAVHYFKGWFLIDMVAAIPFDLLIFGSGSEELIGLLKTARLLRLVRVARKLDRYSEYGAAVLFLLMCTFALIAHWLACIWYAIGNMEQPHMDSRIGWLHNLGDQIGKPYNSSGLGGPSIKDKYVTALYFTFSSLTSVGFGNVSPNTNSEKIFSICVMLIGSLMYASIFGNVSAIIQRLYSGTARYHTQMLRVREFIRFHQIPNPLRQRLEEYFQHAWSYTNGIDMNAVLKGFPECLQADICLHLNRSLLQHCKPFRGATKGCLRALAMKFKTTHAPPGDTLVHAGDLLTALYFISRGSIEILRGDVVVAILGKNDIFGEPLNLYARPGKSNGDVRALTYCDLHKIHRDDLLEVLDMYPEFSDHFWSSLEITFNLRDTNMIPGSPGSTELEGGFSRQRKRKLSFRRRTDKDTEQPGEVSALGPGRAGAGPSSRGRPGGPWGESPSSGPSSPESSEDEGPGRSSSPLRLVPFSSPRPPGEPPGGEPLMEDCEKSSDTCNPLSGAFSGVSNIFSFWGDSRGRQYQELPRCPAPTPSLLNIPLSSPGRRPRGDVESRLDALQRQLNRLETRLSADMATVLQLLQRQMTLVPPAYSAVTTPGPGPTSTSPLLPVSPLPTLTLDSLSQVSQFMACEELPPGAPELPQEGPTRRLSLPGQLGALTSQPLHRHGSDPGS
In short: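 U2OS cells transduced with hERG via BacMam (MOI ~100), plated 2000/well, loaded with FluxOR thallium dye, compound ~10 min, then stimulation buffer; fluorescence decrease read kinetically; AC50 from Hill fits.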

[17] = qHTS assay for small molecule disruptors of the mitochondrial membrane potential - 1 hr assay (AID 651754; calls by dose curve; also: % is scaled to controls: 0 for no effect and ±100 for the full control effect; nearly all actives have a fitted effect of over 35% in size)
In short: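 Steps: seed HepG2 cells and let attach overnight; pin-transfer compound or vehicle; incubate 1 hr at 37C; add Mito-MPS dye for 30 min; read two-channel fluorescence for monomer and aggregate forms.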

[18] = qHTS assay for small molecule disruptors of the mitochondrial membrane potential - 5 hr assay (AID 651755; calls by dose curve; also: % is scaled to controls: 0 for no effect and ±100 for the full control effect; nearly all actives have a fitted effect of over 40% in size)
In short: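 HepG2 cells (2,000/well), attached overnight, exposed to compound 5 hr at 37C, then Mito-MPS dye 30 min. Fluorescence read for monomers (490/535 nm) and aggregates (540/590 nm).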

[19] = target: Tumor necrosis factor (Homo sapiens) (UniProt P01375); test: qHTS assay to identify small molecules that stimulate Tumor Necrosis Factor-alpha (TNF-alpha) secretion (AID 651757; active = well fitted curve in the direction sought with a large enough effect in the signal ratio; the % refers to the signal ratio; also: 0% is about no effect)
Sequence of Tumor necrosis factor (Homo sapiens) (P01375 whole entry, looked up): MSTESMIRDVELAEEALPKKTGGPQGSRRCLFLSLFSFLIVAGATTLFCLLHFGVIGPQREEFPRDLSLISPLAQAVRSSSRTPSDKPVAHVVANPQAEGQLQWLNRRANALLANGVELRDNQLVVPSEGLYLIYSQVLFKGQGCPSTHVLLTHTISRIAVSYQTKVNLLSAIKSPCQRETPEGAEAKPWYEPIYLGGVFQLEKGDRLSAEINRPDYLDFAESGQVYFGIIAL
In short: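 Secreted TNF-alpha from compound-treated THP-1 cells (17 hrs, 37 C) was quantified with a homogeneous time-resolved fluorescence antibody assay.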

[20] = target: Nuclear receptor ROR-gamma (Homo sapiens) (UniProt P51449); test: qHTS assay for small molecule antagonists of the retinoid-related orphan receptor gamma (ROR-gamma) signaling pathway (AID 651802);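 also: CHO cells with doxycycline-induced ROR-gamma expression; luciferase reporter luminescence driven by ROR response element; % is scaled to controls: 0 for no effect and ±100 for the full control effect; nearly all actives have a fitted effect of over 60% in size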
Sequence of Nuclear receptor ROR-gamma (Homo sapiens) (P51449 whole entry, looked up): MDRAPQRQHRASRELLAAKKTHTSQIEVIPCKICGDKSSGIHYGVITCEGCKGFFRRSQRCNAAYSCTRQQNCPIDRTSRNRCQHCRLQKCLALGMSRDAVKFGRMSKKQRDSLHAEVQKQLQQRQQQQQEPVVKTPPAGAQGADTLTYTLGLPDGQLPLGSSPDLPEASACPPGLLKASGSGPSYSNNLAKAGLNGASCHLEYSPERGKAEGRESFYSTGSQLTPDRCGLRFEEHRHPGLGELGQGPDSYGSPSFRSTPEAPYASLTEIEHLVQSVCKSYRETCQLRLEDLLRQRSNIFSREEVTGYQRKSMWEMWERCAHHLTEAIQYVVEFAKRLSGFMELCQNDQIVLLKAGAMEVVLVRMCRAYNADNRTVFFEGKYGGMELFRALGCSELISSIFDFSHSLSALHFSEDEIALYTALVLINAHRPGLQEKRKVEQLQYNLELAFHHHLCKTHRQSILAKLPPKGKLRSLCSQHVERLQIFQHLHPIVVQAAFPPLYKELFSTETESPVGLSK
In short: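 Antagonism is scored as a fall in luminescence from a RORE-luciferase reporter in CHO cells expressing ROR under a TET-inducible promoter, measured 16hr after doxycycline induction in the presence of compound.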

CC12CCC(CC1=O)C2(C)C (stereo not given)
inactive: activity change, negative = cytotoxicity [1] -11.1% | outcome [2] | caspase-3 activation [3] -3.1% | outcome [4] | outcome [5] | outcome [6] | outcome [7] | outcome [8] | outcome [9] | Potency [10] | outcome [11] | outcome [12] | outcome [13] | activation [14] -1.08% and -9.03% | Potency [15] | Potency [16] | Potency [17] | Potency [18] | outcome [19] | Potency [20]
